Measurements taken from PubChem BioAssay (Tox21).
Unmarked numbers belong to inactive results. Results filed as inconclusive are left out. A call without a number means that no potency is given here. Active and inactive are the calls of the source. Unless noted, calls come from the whole dose curve; as a rule, active = well fitted curve in the direction sought with a large enough effect in the repeat runs; inconclusive = weak or mixed curves; inactive = no such curve, though single readings can be large; an effect the other way counts as inactive or inconclusive.

Legend:
[1] = qHTS assay for small molecules that induce genotoxicity in human embryonic kidney cells expressing luciferase-tagged ATAD5 (AID 651632); note: nearly all actives have a fitted effect of over 15% in size; note: potency is the fitted concentration of half-maximal effect
Procedure, shortened: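 ATAD5-luc HEK293T, 2,000 cells/well; cpd or DMSO pin-transferred; 16 hr, 37C/5% CO2; Amplite 30 min RT; luminescence.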

[2] = qHTS assay for small molecule agonists of the p53 signaling pathway - cell viability (AID 651633; calls by dose curve;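 note: p53RE-bla HCT reporter cells with a stable beta-lactamase p53 reporter; series mostly up to about 83 µM; nearly all actives have a fitted effect of over 30% in size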)
Procedure, shortened: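 p53RE-bla cells, seeded at 4,000 per well and rested 5 h at 37 C/5% CO2, received compounds in DMSO for 16 h at 37 C. CellTiter-Glo was then added, and luminescence was read after 30 min at room temperature to gauge cytotoxicity.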

[3] = qHTS assay for small molecules that induce genotoxicity in human embryonic kidney cells expressing luciferase-tagged ATAD5 - cell viability (AID 651634; calls by dose curve; note: nearly all actives have a fitted effect of over 25% in size)
Procedure, shortened: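 Fluorescence from CellTiter-Fluor, reporting protease activity within live cells, served as the viability read-out. HEK293T cells carrying luciferase-tagged ATAD5 had been treated with compound for 15.5 hr at 37C.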

[4] = qHTS assay for small molecule disruptors of the mitochondrial membrane potential - cell viability (AID 720634; calls by dose curve; note: nearly all actives have a fitted effect of over 20% in size; note: potency is the fitted concentration of half-maximal effect)
Procedure, shortened: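 Cells: HepG2, 2,000/well, attached overnight. Compound 1 hr, 37 C/5% CO2. +m-MPI dye, +CellTiter-Glo 30 min RT. Readout: luminescence (ATP).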

[5] = qHTS assay for small molecule disruptors of the mitochondrial membrane potential (AID 720635); note: potency is the fitted concentration of half-maximal effect
Procedure, shortened: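 HepG2 cells (2,000/well) attached overnight at 37C, then took compound for 1 hr at 37C, 5% CO2. Mito-MPS dye was added for 30 min; fluorescence was read at 490/535 nm (monomers) and 540/590 nm (aggregates).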

[6] = qHTS assay to test for compound auto fluorescence at 590 nm (red) in HepG2 cells (AID 720674)
Procedure, shortened: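 Rose Bengal sodium served as the red fluorophore standard. HepG2 monolayers (overnight attachment, MEM with 10% FBS) were exposed to test compounds for 1 hr at 37 C and read at Ex 540/Em 590 nm.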

[7] = qHTS assay to test for compound auto fluorescence at 535 nm (green) in HepG2 cells (AID 720675)
[8] = qHTS assay to test for compound auto fluorescence at 460 nm (blue) in HEK293 cells (AID 720678)
Procedure, shortened: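 Blue-channel (Ex/Em 405/460 nm) intensity measured in HEK293 cultures after overnight compound exposure at 37C; signal expressed relative to triamterene. Cells plated 2,000 per well in 10% dialyzed FBS medium and allowed 4-5 hr to attach.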

[9] = qHTS assay to test for compound auto fluorescence at 590 nm (red) in HEK293 cells (AID 720679)
Procedure, shortened: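 Red-channel autofluorescence (Ex/Em 540/590 nm; Rose Bengal sodium reference) was measured after overnight 37C, 5% CO2 exposure of attached HEK293 cells, 2,000 per well in medium with 10% dialyzed FBS.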

[10] = qHTS assay to test for compound auto fluorescence at 460 nm (blue) in HEK293 cell free culture (AID 720681)
Procedure, shortened: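 Test compounds were pinned into cell-free culture medium (DMEM with 10% FBS) and fluorescence was read directly at Ex/Em 405/460 nm. Signals were expressed as fluorescence equivalents of triamterene, with DMSO vehicle as control.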

[11] = qHTS assay to test for compound auto fluorescence at 535 nm (green) in HEK293 cell free culture (AID 720682)
Procedure, shortened: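 No cells present: wells hold DMEM supplemented with 10% FBS, into which compound or vehicle is pinned. Green emission is then recorded (485 nm excitation, 535 nm emission) and scaled to fluorescein.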

[12] = qHTS assay to test for compound auto fluorescence at 590 nm (red) in HEK293 cell free culture (AID 720683)
Procedure, shortened: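 Tox21 10K library compounds were pinned into cell-free DMEM with 10% FBS and fluorescence was read at excitation 540 nm. Activity is expressed as Rose Bengal sodium equivalency.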

[13] = qHTS assay to test for compound auto fluorescence at 590 nm (red) in HepG2 cell free culture (AID 720684)
Procedure, shortened: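 Red fluorescence (540 nm excitation, 590 nm emission) was measured after compound transfer into cell-free MEM supplemented with 10% FBS. Values are equivalencies against Rose Bengal sodium.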

[14] = qHTS assay to test for compound auto fluorescence at 460 nm (blue) in HepG2 cell free culture (AID 720685)
Procedure, shortened: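 Compound (23 nL) or DMSO pinned into cell-free MEM with 10% FBS; blue fluorescence read at 405/460 nm excitation/emission, expressed as auto-fluorescence equivalency to triamterene.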

[15] = qHTS assay to test for compound auto fluorescence at 535 nm (green) in HepG2 cell free culture (AID 720686)
[16] = qHTS assay to test for compound auto fluorescence at 460 nm (blue) in HepG2 cells (AID 720687)
Procedure, shortened: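 Cells (2,000/well in MEM with 10% FBS) attached overnight at 37 C, then were exposed to compound or DMSO for 1 hr at 37 C, 5% CO2. Fluorescence read at Ex/Em 405/460 nm, expressed as triamterene-equivalent signal.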

[17] = qHTS assay to test for compound auto fluorescence at 535 nm (green) in HEK293 cells (AID 720680)
[18] = target: Glucocorticoid receptor (Homo sapiens) (UniProt P04150); test: qHTS assay to identify small molecule agonists of the glucocorticoid receptor (GR) signaling pathway (AID 720691; active = well fitted activation curve with a large enough effect in the signal ratio in the repeat runs, not every such curve was filed as active; the % refers to the signal ratio)
Chain of Glucocorticoid receptor (Homo sapiens) (P04150 whole entry, looked up): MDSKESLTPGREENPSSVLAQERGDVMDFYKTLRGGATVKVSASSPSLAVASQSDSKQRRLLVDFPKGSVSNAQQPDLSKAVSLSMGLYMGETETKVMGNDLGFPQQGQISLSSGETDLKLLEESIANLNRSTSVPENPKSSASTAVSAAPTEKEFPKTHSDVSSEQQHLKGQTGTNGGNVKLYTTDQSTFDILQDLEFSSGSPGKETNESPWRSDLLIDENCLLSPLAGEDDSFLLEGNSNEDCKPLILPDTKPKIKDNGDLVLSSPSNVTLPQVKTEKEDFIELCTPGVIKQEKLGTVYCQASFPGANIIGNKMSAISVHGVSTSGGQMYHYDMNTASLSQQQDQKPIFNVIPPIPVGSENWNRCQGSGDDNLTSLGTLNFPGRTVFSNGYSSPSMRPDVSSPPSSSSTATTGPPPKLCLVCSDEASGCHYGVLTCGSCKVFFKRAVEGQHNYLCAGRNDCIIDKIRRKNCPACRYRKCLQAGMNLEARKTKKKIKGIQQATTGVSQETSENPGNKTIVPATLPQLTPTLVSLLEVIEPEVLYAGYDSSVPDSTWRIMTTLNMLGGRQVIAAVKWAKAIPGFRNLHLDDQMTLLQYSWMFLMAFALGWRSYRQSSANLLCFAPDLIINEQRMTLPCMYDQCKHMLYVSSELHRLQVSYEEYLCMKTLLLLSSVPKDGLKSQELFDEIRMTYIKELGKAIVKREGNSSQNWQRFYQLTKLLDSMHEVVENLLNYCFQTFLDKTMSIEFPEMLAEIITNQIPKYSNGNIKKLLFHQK
Procedure, shortened: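 Fluorescence intensity from LiveBLAzer B/G FRET substrate (2 h, room temperature) reports beta-lactamase expression driven by the glucocorticoid response element in GR-bla HeLa cells after 18 h compound exposure at 37 C.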

[19] = target: Glucocorticoid receptor (Homo sapiens) (UniProt P04150); test: qHTS assay to identify small molecule antagonists of the glucocorticoid receptor (GR) signaling pathway (AID 720692; active = well fitted inhibition curve with a large enough effect in the signal ratio in the repeat runs, not every such curve was filed as active; the % refers to the signal ratio)
Procedure, shortened: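 HeLa GR-bla cells; cmpd + dex 5 nM final, 18 h 37 C; LiveBLAzer B/G FRET substrate 2 h RT; fluorescence intensity read. Antagonist mode, qHTS.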

SMILES | Potency [1] | Potency [2] | Potency [3] | Potency [4] | Potency [5] | outcome [6] | outcome [7] | outcome [8] | outcome [9] | outcome [10] | outcome [11] | outcome [12] | outcome [13] | outcome [14] | outcome [15] | outcome [16] | outcome [17] | Potency [18] | Potency [19]
c1ccc(CN(CC2=NCCN2)c2ccccc2)cc1 | inactive | inactive | inactive | inactive | inactive | inactive | inactive | inactive | inactive | inactive | inactive | inactive | inactive | inactive | inactive | inactive |  |  | 
CCCCCCCOC(=O)CCC | inactive | inactive | inactive | inactive | inactive | inactive | inactive | inactive | inactive | inactive |  | inactive | inactive | inactive | inactive | inactive | inactive | inactive | 
Cc1ccc([N+](=O)[O-])c(N)c1 | inactive | inactive | inactive | inactive | inactive | inactive | inactive | inactive | inactive | inactive |  | inactive | inactive | inactive | inactive | inactive |  | inactive | 
CC(=O)OC1C2(C)CCC(C2)C1(C)C (stereo not given) | inactive | inactive | inactive | inactive | inactive | inactive | inactive | inactive | inactive | inactive | inactive | inactive |  | inactive | inactive | inactive | inactive | inactive | 
COc1ccc2nc(NC(=O)Nc3ccccc3)sc2c1 | 750 nM (active) | inactive | inactive | 6680 nM (active) | 1190 nM (active) | inactive | inactive | inactive | inactive | inactive |  | inactive |  | inactive | inactive |  | inactive | inactive | 
CCNCCO | inactive | inactive | inactive | inactive | inactive | inactive | inactive | inactive | inactive | inactive |  | inactive | inactive | inactive | inactive | inactive | inactive | inactive | inactive
CCOc1ccc(OCC)c(Cl)c1 | inactive | inactive | inactive | inactive |  | inactive | inactive | inactive | inactive | inactive | inactive | inactive | inactive | inactive | inactive |  | inactive | inactive | 
